Test results: PubChem BioAssay AID1626 (SRMLSC, 2009)
Hit rate of the full screen: of about 220,000 compounds, about 2,000 (0.91%) were called active. Roughly 2% stayed inconclusive and do not appear here. Cut-off read from the data, not from the text of the source: inconclusive = inhibition above about 80% without an active follow-up result; inactive = below that; test concentration not stated here. The list is a sample of the results. Results with a measured potency or affinity are listed apart.

Test: M. tuberculosis H37Rv growth inhibitors, H37Rv strain (AID 1626);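 note: bacteria incubated seven days before Alamar blue readout; 0% = bacteria only wells and 100% = bacteria with antibiotic wells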
Conditions: active compounds read high, concentration not given here

| SMILES | inhibition |
| --- | --- |
| O=C(NCc1ccco1)c1ccc(COc2ccc(Cl)cc2)cc1 | 15.4% (inactive) |
| Nc1ccc(OCc2ccccc2)cc1 | 78.2% (inactive) |
| Cc1sc2nc3n(c(=O)c2c1C)CCCS3 | -3% (inactive) |
| N#Cc1c(-c2ccc(Cl)cc2)nc2n(c1=O)CCCS2 | -3.54% (inactive) |
| O=c1c2ccccc2nc2n1CCCS2 | -15.7% (inactive) |
| O=c1c(C(c2ccc(Cl)cc2)c2c(O)nc3n(c2=O)CCCS3)c(O)nc2n1CCCS2 | -3.6% (inactive) |
| COc1ccc(C(=O)NCCNc2ccccc2[N+](=O)[O-])cc1 | -4.94% (inactive) |
| O=C(COC(=O)Cn1cnc2ccccc21)NCCc1ccc(Cl)cc1 | -3.57% (inactive) |
| Cc1cccc(CN2C(=O)[C@H]3Cc4c([nH]c5ccccc45)C(C)(C)N3C2=O)c1 | 17.7% (inactive) |
| CC1(C)c2[nH]c3ccccc3c2C[C@@H]2C(=O)N(Cc3ccccc3)C(=O)N21 | 2.35% (inactive) |
| C=CCn1c(=O)c2c(C)c(C)sc2n2c(Nc3ccccc3)nnc12 | -3.44% (inactive) |
| O=C(CNc1cccc(Cl)c1)NNC(=S)NCc1ccccc1 | -0.97% (inactive) |
| COC(=O)/C=c1/sc2n(c1=O)CCN=2 | -5.21% (inactive) |
| CSc1ccc(CN2CCCC(CO)(Cc3ccccc3)C2)cc1 (stereo unspecified) | -4.33% (inactive) |
| CCn1cnc2sc(C(=O)Nc3ccccc3OC)c(C)c2c1=O | 2.12% (inactive) |
| Cc1c(C(=O)O)sc2ncn(C)c(=O)c12 | -6.12% (inactive) |
| Cc1ccc(OCCn2cnc3sc(C(N)=O)c(C)c3c2=O)cc1 | 11.2% (inactive) |
| CCn1cnc2sc(C(=O)O)c(C)c2c1=O | -6.48% (inactive) |
| Cc1ccc(CC(=O)NCc2ccc3c(c2)OCO3)cc1 | 23.6% (inactive) |
| O=C(O)C1(P(=O)(c2ccc(Cl)cc2)c2ccc(Cl)cc2)CC1 | 1.34% (inactive) |
| CCc1ccc(OCC2c3cc(OC)c(OC)cc3CCN2C(=S)NCCOC)cc1 (stereo unspecified) | 0.42% (inactive) |
| CSc1nnc(CNC(=O)c2ccccc2)n1-c1cccc(C)c1 | -0.55% (inactive) |
| O=C(O)c1ccccc1N1C(=O)C2C3CCC(C3)C2C1=O (stereo unspecified) | -3.82% (inactive) |
| CSC1=NCCN1C(=O)c1c(F)cccc1Cl | 1.18% (inactive) |
| Cc1ccc(S(=O)(=O)N2CCOCC2)cc1C(=O)NCc1ccco1 | -8.9% (inactive) |
| Cc1cc2ccccc2n1CCNC(=O)COc1ccccc1 | 13.1% (inactive) |

| SMILES | inhibition |
| --- | --- |
| O=C(COc1ccc2ccccc2c1)NCCn1ccc2ccccc21 | 9.42% (inactive) |
| Cc1nn(CC(=O)Nc2ccc3c(c2)nc2n3CCN(C3CCCCC3)C2)c(=O)c2ccccc12 | -1.06% (inactive) |
| Cc1nn(Cc2ccc(Cl)c(Cl)c2)c(C)c1NC(=O)c1noc2c1CCCCC2 | -6.28% (inactive) |
| Cc1nc2ccccc2nc1SCC(=O)c1ccccc1 | 8.55% (inactive) |
| COc1ccc(C(=O)CSc2nnc(-c3ccccn3)n2Cc2ccco2)cc1 | -7.14% (inactive) |
| Cc1nc(-c2ccccn2)nc(SCC(=O)N2CCOCC2)c1Cl | 3.81% (inactive) |
| CCCc1nc(SCC(=O)c2ccc(F)cc2)c2ccccc2n1 | 8.42% (inactive) |
| COc1ccc(C(=O)CSc2nnc3ccc(-c4ccccn4)nn23)cc1 | 2.65% (inactive) |
| Cn1c(SCC(=O)c2ccc(F)cc2)nc2cccnc21 | 3.26% (inactive) |
| Cc1ccc(NC(=O)COC(=O)c2ccc([N+](=O)[O-])o2)cc1S(=O)(=O)N1CCCCC1 | 8.45% (inactive) |
| O=C1c2ccccc2C(=O)N1CN(C(=O)c1ccccc1)c1ccc(O)cc1 | -0.6% (inactive) |
| Cc1cccnc1CCNC(=O)CCc1nnc(-c2ccccc2)o1 | 5.3% (inactive) |
| CCCN1CCN(C(=O)c2ccc(Sc3ccc(C)cc3)c(NC(C)=O)c2)CC1 | 3.99% (inactive) |
| CC(C)(C)c1ccccc1OCCCCN1CCCC1 | 6.1% (inactive) |
| CC(C)(C)c1ccccc1OCCN1CCCC1 | -0.65% (inactive) |
| CNC(=O)NC(=O)COC(=O)c1ccc(-n2c(C)ccc2C)cc1 | 20.2% (inactive) |
| CCOc1ccc(NC(=O)CSc2nnc(C3CC3)n2C)cc1 | 27.2% (inactive) |
| Cc1ccc(S(=O)(=O)N(CCCO)Cc2cc3c(C)ccc(C)c3[nH]c2=O)cc1 | -4.12% (inactive) |
| c1ccc(CC2CCN(c3nc4ccccc4n4nnnc34)CC2)cc1 | 12.1% (inactive) |
| c1ccc(CN2CCN(c3nc4ccccc4n4cnnc34)CC2)cc1 | 6.21% (inactive) |
| O=C(Nc1cccc(C(F)(F)F)c1)C1CCCN1S(=O)(=O)c1cccc2cccnc12 (stereo unspecified) | -8.3% (inactive) |
| CCCNC(=O)c1ccc2c(=O)c(O)c(-c3ccc(OC)cc3)[nH]c2c1 | -8.43% (inactive) |
| CCO[C@@H]1OC(C(=O)O)=C[C@H](C2CCCCC2)[C@H]1CCCO | 6.74% (inactive) |
| CCCCOC(=O)Nc1ccc(C(=O)OC)cc1 | -7.29% (inactive) |
| CCCCOC(=O)Nc1cccc(C(=O)OCC)c1 | 4% (inactive) |
| CCCCOC(=O)Nc1ccc(C(N)=O)cc1 | -2.7% (inactive) |

| SMILES | inhibition |
| --- | --- |
| COc1ccc(NC(=O)c2ccc(Br)o2)cc1 | -11.7% (inactive) |
| CCOC(=O)NCCOC(=O)Nc1ccc(Cl)cc1 | 2.79% (inactive) |
| CCN(CC)c1ccc(NC(=O)c2ccc(Br)o2)cc1 | -1.94% (inactive) |
| CCCOC(=O)c1ccc(NC(=O)c2cc(OC)c(OC)c(OC)c2Br)cc1 | -1.63% (inactive) |
| CCOC(=O)c1ccc(NC(=O)c2cc(OC)c(OC)c(OC)c2Br)cc1 | 30.9% (inactive) |
| O=C1CCC2c3ccc4ccccc4c3CCN12 (stereo unspecified) | -9.72% (inactive) |
| O=C(O)c1ccccc1C(=O)NCc1cccnc1 | -5.59% (inactive) |
| COc1ccc(-n2c(C)nc3sc4c(c3c2=O)CCC4)cc1 | -4.02% (inactive) |
| COc1ccc(-n2c(NN)nc3sc4c(c3c2=O)CCCC4)cc1 | 9.05% (inactive) |
| CNC(C)C#Cc1ccc2c(=O)c3cc(C)c(C)cc3oc2c1 (stereo unspecified) | -0.56% (inactive) |
| Cn1nc(C(=O)OCC(=O)Nc2ccc(S(N)(=O)=O)cc2)c2ccccc2c1=O | 4.62% (inactive) |
| COc1ccc(CCNC(=O)CSCc2ccc(F)cc2)cc1OC | -4.44% (inactive) |
| Cc1ccccc1OC(=O)CCC(=O)OCCCC(F)(F)C(F)(F)F | -4.35% (inactive) |
| COCCCN1CCN(C2Cc3ccccc3Sc3ccc(Cl)cc32)CC1 (stereo unspecified) | 54.7% (inactive) |
| c1ccc2c(c1)CC(N1CCCCC1)c1ccccc1N2 (stereo unspecified) | -6.95% (inactive) |
| CCc1nnc(NC(=O)CSc2nc3cc4c(cc3cc2CC)OCCO4)s1 | 7.01% (inactive) |
| Cn1c(CN2CCOCC2)nnc1SCC(N)=O | 7.64% (inactive) |
| O=C(NCCSCc1c(F)cccc1Cl)c1ccc(CN2CCOCC2)cc1 | 0.75% (inactive) |
| CC1CCN(S(=O)(=O)N2CCC(C(=O)O)CC2)CC1 | -4.2% (inactive) |
| C=CCNC(=O)NC(=O)CSc1nnc(C(F)(F)F)n1C | -4.51% (inactive) |
| CCCCCCc1ccc(OCC(=O)O)cc1OCC(=O)O | -14.7% (inactive) |
| CCCc1cc(=O)oc2cc(OCC(=O)OC)cc(OCC(=O)OC)c12 | 6.75% (inactive) |
| Cn1c2ccc(F)cc2c2ncn(CC3CCCO3)c(=O)c21 (stereo unspecified) | -14% (inactive) |
| CCCCn1c(=O)c(C(=O)NCc2ccncc2)c(O)c2ccccc21 | -0.26% (inactive) |
| CCCn1c(=O)c(C(=O)NCc2cccnc2)c(O)c2ccccc21 | -5.34% (inactive) |
| CCCCCn1c(=O)c(C(=O)NCc2ccncc2)c(O)c2ccccc21 | 41.4% (inactive) |

| SMILES | inhibition |
| --- | --- |
| CC(C)Cn1c(=O)c(C(=O)Nc2cnccn2)c(O)c2ccccc21 | -13.3% (inactive) |
| O=C(/C=C/c1ccco1)NC(=S)Nc1ccccn1 | 2.96% (inactive) |
| COc1ccc(S(=O)(=O)N(C)C2CCN(C)CC2)cc1 | -0.56% (inactive) |
| CC(=O)c1ccc(C(=O)N2CCC(CO)(Cc3cccc(C(F)(F)F)c3)CC2)cc1 | -0.21% (inactive) |
| CC1=C(C(=O)NC2CCC(C)CC2)C2(CCC(C)CC2)OC1=O (stereo unspecified) | 3.77% (inactive) |
| Cc1ccc(C(=O)C2C(=O)c3ccccc3C2=O)cc1 | 39.5% (inactive) |
| CCc1ccc(/C=C/C(=O)c2ccc(S(=O)(=O)N(C)C)cc2)cc1 | 6.7% (inactive) |
| Cc1ccc(/C=C/C(=O)c2ccccc2O)cc1 | 11.9% (inactive) |
| O=C(c1ccccc1)C1C(=O)c2ccccc2C1=O | -2.43% (inactive) |
| CCc1ccc(/C=C/C(=O)c2c(C)cc(C)[nH]c2=O)cc1 | 8.7% (inactive) |
| COC(=O)C1C(=O)C(C(=O)/C=C/c2ccccc2)C(=O)CC1(C)C (stereo unspecified) | -2.58% (inactive) |
| CNc1nc(-c2ccc3c(c2)CCN3C(=O)c2ccccc2F)cs1 | 0.06% (inactive) |
| CC(C)(C)NC(=O)CN(C(=O)CSc1nnc(COc2ccccc2)o1)c1cccc(F)c1 | 4.71% (inactive) |
| CC(C)OP(=O)(OC(C)C)C(NCc1ccccc1)c1ccccc1 (stereo unspecified) | 4.8% (inactive) |
| COC(=O)c1c(-c2ccccc2)noc1C | -2.56% (inactive) |
| COc1ccc(/C=N/NC(=O)Nc2nonc2N)cc1 | -4.3% (inactive) |
| OCCCNCc1cccc2ccccc12 | 3.9% (inactive) |
| O=C(Nc1ccccc1Cl)c1csc(-c2cccnc2)n1 | 2.6% (inactive) |
| Cc1[nH]c(C)c2c(=O)n(-c3ccccc3)ncc12 | 3.67% (inactive) |
| CCSc1cc(N2CCCC2)nc(-c2ccc(C)cc2)n1 | 3.04% (inactive) |
| CCCSc1cc(N2CCCC2)nc(-c2ccccc2)n1 | 6.61% (inactive) |
| CC(C)(CC(=O)O)CC(=O)NNc1ncccc1C#N | 9.47% (inactive) |
| CCOc1ccc(/C=N/N(C)c2ccccc2)cc1OC | 33.5% (inactive) |
